Key:
Assay in all cases: DAPPL (digital affinity profiling via proximity ligation, sequencing); 10 mM Tris-HCl pH 7.5, 50 mM NaCl, 1 mM DTT, 4% glycerol, room temperature, 30 min; GST-TFs on glutathione beads, 16-mer random dsDNA library, 0.1% formaldehyde crosslink after washing; high values mean tight binding
Settings in all cases: protein: recombinant; tags: N-terminal GST; dsDNA, one strand shown
ELF3 = target: T1, ELF3 (Homo sapiens, UniProt P78545 1-371)
T1 sequence: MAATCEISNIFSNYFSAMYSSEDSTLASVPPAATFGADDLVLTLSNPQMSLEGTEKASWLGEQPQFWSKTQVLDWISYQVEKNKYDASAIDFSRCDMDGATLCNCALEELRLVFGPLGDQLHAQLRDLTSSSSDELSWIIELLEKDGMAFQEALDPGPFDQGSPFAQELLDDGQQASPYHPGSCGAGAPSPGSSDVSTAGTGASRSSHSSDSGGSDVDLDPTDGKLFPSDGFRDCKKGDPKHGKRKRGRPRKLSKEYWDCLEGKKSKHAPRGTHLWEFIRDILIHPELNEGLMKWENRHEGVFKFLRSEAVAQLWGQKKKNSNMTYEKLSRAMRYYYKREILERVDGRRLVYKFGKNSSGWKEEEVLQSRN
Outline: (§1)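 The binding signal reported is, for every hexamer, its read frequency for a factor over its read frequency for the tag-only sample. Reads came from pools of yeast-expressed, GST-fused human transcription factors on glutathione beads, barcoded with DNA and mixed with that sample, which were incubated with 200 nmole of a random double-stranded 16-mer DNA library in Tris/NaCl/DTT/glycerol buffer at room temperature for 30 min. After washing, the pools were crosslinked with 0.1% formaldehyde, proximity-ligated with BsaI/T4 ligase for 1 h at 37 °C, PCR-amplified and sequenced on an Illumina NextSeq500.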

ERF = target: T2, ERF (Homo sapiens, UniProt P50548 1-548)
T2 sequence: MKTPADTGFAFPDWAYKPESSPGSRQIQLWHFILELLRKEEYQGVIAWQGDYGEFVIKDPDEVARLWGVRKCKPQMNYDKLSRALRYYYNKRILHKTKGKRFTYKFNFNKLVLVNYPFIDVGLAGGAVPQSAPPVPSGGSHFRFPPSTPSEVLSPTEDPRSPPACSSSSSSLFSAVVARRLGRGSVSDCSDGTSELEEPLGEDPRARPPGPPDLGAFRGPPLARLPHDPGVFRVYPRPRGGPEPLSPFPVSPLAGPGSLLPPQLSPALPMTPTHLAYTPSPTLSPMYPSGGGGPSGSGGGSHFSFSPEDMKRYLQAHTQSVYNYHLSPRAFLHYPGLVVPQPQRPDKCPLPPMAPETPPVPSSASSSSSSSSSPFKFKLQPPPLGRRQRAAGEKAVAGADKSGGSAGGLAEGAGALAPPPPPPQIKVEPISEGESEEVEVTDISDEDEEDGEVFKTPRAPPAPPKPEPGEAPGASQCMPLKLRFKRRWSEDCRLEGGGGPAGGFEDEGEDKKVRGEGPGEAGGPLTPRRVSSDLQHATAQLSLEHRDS
Outline: as §1

ETV7 = target: T3, ETV7 (Homo sapiens, UniProt Q9Y603 1-341)
T3 sequence: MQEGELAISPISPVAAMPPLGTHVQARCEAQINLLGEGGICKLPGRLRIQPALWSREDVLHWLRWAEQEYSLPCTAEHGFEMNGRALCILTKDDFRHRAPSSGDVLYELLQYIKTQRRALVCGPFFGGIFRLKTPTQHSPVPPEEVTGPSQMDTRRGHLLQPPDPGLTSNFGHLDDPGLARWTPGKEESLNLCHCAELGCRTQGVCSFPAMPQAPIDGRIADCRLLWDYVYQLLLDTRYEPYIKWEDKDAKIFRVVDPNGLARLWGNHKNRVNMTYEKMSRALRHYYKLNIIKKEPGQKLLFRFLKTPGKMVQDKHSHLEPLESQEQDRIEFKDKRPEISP
Outline: as §1

SPI1 = SPI1 (Homo sapiens, UniProt P17947 1-270)
Outline: as §1

SPDEF = target: T4, SPDEF (Homo sapiens, UniProt O95238 1-335)
T4 sequence: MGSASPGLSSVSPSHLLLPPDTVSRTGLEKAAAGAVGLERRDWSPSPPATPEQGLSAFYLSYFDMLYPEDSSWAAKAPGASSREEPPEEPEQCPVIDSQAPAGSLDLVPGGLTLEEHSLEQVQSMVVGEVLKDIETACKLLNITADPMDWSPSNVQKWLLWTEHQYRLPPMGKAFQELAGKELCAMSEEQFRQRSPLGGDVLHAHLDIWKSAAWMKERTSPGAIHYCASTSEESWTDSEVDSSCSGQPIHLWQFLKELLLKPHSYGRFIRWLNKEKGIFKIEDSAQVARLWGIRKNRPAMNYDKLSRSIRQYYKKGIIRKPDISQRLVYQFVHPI
Outline: as §1

CRX = CRX (Homo sapiens, UniProt O43186 1-299)
Outline: as §1

ERG = target: T5, ERG (Homo sapiens, UniProt P11308 1-479)
T5 sequence: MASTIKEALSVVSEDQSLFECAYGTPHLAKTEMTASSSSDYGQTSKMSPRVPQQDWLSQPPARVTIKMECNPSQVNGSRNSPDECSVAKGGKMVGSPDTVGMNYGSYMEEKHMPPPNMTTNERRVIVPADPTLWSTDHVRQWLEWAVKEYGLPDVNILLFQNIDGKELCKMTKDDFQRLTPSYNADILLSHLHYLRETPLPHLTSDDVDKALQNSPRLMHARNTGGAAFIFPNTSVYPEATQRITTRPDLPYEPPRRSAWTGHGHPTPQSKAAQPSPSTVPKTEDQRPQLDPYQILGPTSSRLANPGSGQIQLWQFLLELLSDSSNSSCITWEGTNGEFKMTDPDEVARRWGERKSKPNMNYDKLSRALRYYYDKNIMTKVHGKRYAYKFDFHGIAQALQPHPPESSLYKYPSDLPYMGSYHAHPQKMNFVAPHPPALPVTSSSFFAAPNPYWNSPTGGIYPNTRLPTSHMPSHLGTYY
Outline: as §1

EHF = target: T6, EHF (Homo sapiens, UniProt Q9NZC4 1-300)
T6 sequence: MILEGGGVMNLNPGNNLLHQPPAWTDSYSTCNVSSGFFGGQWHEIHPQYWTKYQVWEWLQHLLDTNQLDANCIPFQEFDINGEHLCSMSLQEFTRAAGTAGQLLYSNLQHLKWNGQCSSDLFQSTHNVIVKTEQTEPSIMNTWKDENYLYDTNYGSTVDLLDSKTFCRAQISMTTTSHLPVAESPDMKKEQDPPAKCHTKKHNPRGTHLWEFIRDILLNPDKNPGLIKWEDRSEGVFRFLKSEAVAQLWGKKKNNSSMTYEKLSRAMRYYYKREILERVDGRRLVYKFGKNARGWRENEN
Outline: as §1

SPIB = SPIB (Homo sapiens, UniProt Q01892 1-262)
Outline: as §1

ETV1 = ETV1 (Homo sapiens, UniProt P50549 1-477)
Outline: as §1

ETS2 = target: T7, ETS2 (Homo sapiens, UniProt P15036 1-469)
T7 sequence: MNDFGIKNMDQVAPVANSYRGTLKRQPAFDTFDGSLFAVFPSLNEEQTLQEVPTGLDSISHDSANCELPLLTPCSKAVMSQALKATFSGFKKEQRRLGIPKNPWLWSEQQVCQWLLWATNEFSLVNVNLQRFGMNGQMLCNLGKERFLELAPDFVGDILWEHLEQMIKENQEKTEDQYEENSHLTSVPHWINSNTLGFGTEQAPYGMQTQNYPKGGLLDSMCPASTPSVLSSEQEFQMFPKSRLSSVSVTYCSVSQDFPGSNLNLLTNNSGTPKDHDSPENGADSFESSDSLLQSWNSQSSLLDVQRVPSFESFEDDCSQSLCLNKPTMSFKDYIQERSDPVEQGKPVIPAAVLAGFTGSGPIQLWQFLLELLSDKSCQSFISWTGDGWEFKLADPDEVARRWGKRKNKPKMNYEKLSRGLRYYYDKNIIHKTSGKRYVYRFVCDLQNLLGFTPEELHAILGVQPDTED
Outline: as §1

ELF5 = target: T8, ELF5 (Homo sapiens, UniProt Q9UKW6-2 1-255)
T8 sequence: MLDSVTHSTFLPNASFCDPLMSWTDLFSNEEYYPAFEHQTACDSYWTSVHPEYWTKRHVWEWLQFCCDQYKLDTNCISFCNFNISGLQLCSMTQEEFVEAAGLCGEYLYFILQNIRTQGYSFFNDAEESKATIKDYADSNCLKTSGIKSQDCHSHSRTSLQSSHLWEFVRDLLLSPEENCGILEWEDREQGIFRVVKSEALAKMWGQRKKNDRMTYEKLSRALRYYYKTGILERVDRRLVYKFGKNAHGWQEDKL
Outline: as §1

ETV3 = target: T9, ETV3 (Homo sapiens, UniProt P41162-2 1-143)
T9 sequence: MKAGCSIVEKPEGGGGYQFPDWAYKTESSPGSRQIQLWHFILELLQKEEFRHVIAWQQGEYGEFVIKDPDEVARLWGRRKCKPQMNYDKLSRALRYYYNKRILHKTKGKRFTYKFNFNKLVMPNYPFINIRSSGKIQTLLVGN
Outline: as §1

Sequence of CRX (O43186 whole entry): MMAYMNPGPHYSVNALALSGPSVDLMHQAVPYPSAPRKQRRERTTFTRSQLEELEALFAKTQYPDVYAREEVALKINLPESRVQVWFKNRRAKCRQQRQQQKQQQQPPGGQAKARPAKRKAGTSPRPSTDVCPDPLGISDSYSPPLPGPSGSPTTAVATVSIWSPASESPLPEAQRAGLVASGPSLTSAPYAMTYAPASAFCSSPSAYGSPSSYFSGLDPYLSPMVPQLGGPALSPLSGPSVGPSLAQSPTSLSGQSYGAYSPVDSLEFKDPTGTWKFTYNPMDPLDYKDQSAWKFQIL
Sequence of ETV1 (P50549 whole entry): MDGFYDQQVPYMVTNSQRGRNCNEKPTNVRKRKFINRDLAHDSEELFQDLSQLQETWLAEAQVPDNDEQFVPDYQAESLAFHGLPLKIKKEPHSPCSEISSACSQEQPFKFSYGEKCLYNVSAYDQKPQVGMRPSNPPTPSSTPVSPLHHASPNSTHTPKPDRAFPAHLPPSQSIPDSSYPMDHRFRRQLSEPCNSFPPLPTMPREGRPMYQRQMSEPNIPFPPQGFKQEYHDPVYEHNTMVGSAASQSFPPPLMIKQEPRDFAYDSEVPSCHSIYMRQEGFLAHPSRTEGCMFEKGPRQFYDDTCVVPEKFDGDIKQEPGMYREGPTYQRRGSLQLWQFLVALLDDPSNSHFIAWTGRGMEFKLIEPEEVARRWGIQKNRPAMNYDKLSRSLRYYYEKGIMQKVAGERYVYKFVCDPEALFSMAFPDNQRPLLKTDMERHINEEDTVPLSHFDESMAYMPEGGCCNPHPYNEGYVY
Sequence of SPIB (Q01892 whole entry): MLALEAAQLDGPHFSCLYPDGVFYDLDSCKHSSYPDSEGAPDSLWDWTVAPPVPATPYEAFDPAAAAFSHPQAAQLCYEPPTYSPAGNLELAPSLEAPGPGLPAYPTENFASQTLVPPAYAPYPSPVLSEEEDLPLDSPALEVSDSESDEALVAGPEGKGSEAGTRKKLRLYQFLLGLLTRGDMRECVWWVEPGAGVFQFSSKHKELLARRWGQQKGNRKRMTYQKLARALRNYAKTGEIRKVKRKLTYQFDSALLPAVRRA

## GAAAGG
ELF3
  binding signal: 1.03 fold enrichment (6-mer frequency, TF over GST control)
ERF
  binding signal: 1 fold enrichment (6-mer frequency, TF over GST control)
ETV7
  binding signal: 1.02 fold enrichment (6-mer frequency, TF over GST control)

## GTGTAA
SPI1
  binding signal: 1.04 fold enrichment (6-mer frequency, TF over GST control)
ELF3
  binding signal: 1.11 fold enrichment (6-mer frequency, TF over GST control)

## GGTTGT
ELF3
  binding signal: 1.06 fold enrichment (6-mer frequency, TF over GST control)
SPDEF
  binding signal: 1.03 fold enrichment (6-mer frequency, TF over GST control)

## TAAGTG
CRX
  binding signal: 1.14 fold enrichment (6-mer frequency, TF over GST control)

## GGATGA
ERG
  binding signal: 1.01 fold enrichment (6-mer frequency, TF over GST control)
EHF
  binding signal: 1 fold enrichment (6-mer frequency, TF over GST control)
SPIB
  binding signal: 1.06 fold enrichment (6-mer frequency, TF over GST control)
CRX
  binding signal: 1.11 fold enrichment (6-mer frequency, TF over GST control)
ETV1
  binding signal: 1.05 fold enrichment (6-mer frequency, TF over GST control)
ETS2
  binding signal: 1.1 fold enrichment (6-mer frequency, TF over GST control)
SPDEF
  binding signal: 1.11 fold enrichment (6-mer frequency, TF over GST control)
ETV7
  binding signal: 1.06 fold enrichment (6-mer frequency, TF over GST control)
ELF5
  binding signal: 1.11 fold enrichment (6-mer frequency, TF over GST control)
ETV3
  binding signal: 1.03 fold enrichment (6-mer frequency, TF over GST control)

Source: PMC7862700, “An all-to-all approach to the identification of sequence-specific readers for epigenetic DNA modifications on cytosine”
